Screening results (PubChem)
In the library only some 21% were active in any assay of this set; here they are far more common.
Cycloheximide cs: counter-screen hit for Shiga toxin inhibitors, cycloheximide | 12% of 300,000 active | cell reporter, cycloheximide protein synthesis inhibition counterscreen | max response, %; in the data active means max response mostly above about 13%, no sharp cut-off; inactive means mostly below about 14%; further: read at 38.3 µM for the half of the compounds with a filed dose; 0% is about no effect
Shiga inhibitor: Shiga toxin inhibition; Vero cells, Shiga toxin protein synthesis inhibition reporter; inhibition, % at 38.7 µM; 9.2% of 290,000 active; AID 2315; in the data active means inhibition mostly above about 28%, no sharp cut-off; inactive means mostly below about 43%; further: 0% is about no effect
Pf growth 48h: P. falciparum growth inhibition at 48 hours (one generation); P. falciparum luciferase growth in erythrocytes, 48 h; Potency, µM (top dose mostly 28.7 µM), without a hit: top-dose activity change, negative = inhibition, most hits filed as inhibitors; 5.9% of 310,000 active; further: potency means the concentration at half of the fitted maximal effect; on the % scale 0 is the no-effect control and ±100 the full control effect
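Luciferase-expressing P. falciparum in infected erythrocytes (2% hematocrit, 0.1% parasitemia final) in RPMI 1640/0.5% Albumax were exposed to compound for 48 hours at 37 C, 5% CO2; growth read as luminescence.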
Pf growth 96h: P. falciparum growth inhibition at 96 hour, primary screen for plastid delayed-death inhibitors. P. falciparum luciferase reporter growth, 96 h. Potency, µM (titrated, usually from 28.7 µM), without a hit: at the highest dose activity change, negative = inhibition, actives largely listed as inhibitors. 6.9% of 320,000 active. AID 504834; further: potency means the concentration at half of the fitted maximal effect; on the % scale 0 is the no-effect control and ±100 the full control effect
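Cell-based qHTS: luciferase-tagged P. falciparum in erythrocytes (2% hematocrit, 0.05% parasitemia final) incubated with compounds for 96 hours, 37 C, 5% CO2; luciferase detection reagent then added and luminescence measured.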
Active calls of the source: *; i = inactive; ? = inconclusive; . = no result shown; + = active, no number. Unless noted, the call rests on the fitted dose curve; in most records, active means well fitted inhibition curve with a large enough effect; inconclusive means small, poorly fitted or top-dose-only effect, or another doubt; inactive means no such curve, though single readings can be large or run the other way.

SMILES	Cycloheximide cs	Shiga inhibitor	Pf growth 48h	Pf growth 96h
CC(C)c1ccc(Nc2nc(Cl)nc(NCc3ccco3)n2)cc1	-1	18	?	?
Fc1ccc(CCNC(=S)Nc2ccc(F)c(Cl)c2)cc1	17	38	?	4%
Clc1ccc(OCCSCc2nc3ccccc3[nH]2)cc1	7	5	?	?
CCC(C)(C)C1CCc2[nH]nc(C(=O)NN)c2C1 (stereo unspecified)	38*	53*	?	?
Cc1ccc(C(=O)NC2CC(C)(C)NC(C)(C)C2)cc1Cl	1	8	1%	-21%
CCn1c(=O)cc(OCC(=O)NCCCN2CCCC2=O)c2ccccc21	4	-9	?	?
CCN(CC)C(=O)Nc1ccccc1C	-2	-22	.	?
C/C(=N\Nc1nc2ccccc2s1)c1ccc(Br)s1	19*	41*	?	?
CCCC(=O)OCCNC(=O)c1cc2ccccc2oc1=O	9	7	10%	.
CCOC(=O)N1CCN(Cc2nc(N)nc(Nc3ccc(C)cc3C)n2)CC1	-4	16	1%	68%
Cc1ccc(S(=O)(=O)NCc2ccc(N3CCN(C(=O)OC(C)(C)C)CC3)cc2)cc1	1	2	13µM*	4.1µM*
O=S(=O)(Nc1ccc2oc(-c3ccccc3)nc2c1)c1ccccc1	31*	51	31%	.
CCOc1cccc(-c2nnc3sc(C4CCCCC4)nn23)c1	-3	-8	9.3µM*	10µM*
Cc1ccc(NC(=O)C(=O)NCc2ccc(/C=N/NC(=O)c3c(C)nc4ccccn34)o2)cc1	28*	39	30%	70%
Cc1ccc(CCNC(=O)CN2CCN(Cc3ccccc3F)C2=O)cc1	-4	-18	.	?
CC1Cc2ccccc2N1C(=O)c1cc2sccc2n1Cc1ccc(F)cc1 (stereo unspecified)	6	26	12µM*	?
Cc1ccc(C)c(N2CCN(C3CCCCC3NS(=O)(=O)c3ccccc3)CC2)c1 (stereo unspecified)	-4	-10	?	12µM*
O=C(COc1ccc2c3c(c(=O)oc2c1)CCC3)N1CCCCC1	25*	86*	28%	36%
Cc1ccnc2nc(C(=O)OCC(=O)NCc3cccc(Cl)c3)nn12	.	.	18%	19%
CN(C)CCCNC(=S)Nc1ccc(Oc2ccccc2)cc1	26*	67	23%	?
O=C(CN1C(=O)c2ccccc2C1=O)Oc1ccc(Cl)cc1	3	-5	20%	-15%
COc1ccc(N2C(N)=NC(N)=NC2(C)C)cc1	1	-29	0.033µM*	?
COCCn1c(SCC(=O)N2CCCC2)nnc1-c1ccco1	-6	-3	24%	35%
CC1=NN(C(N)=S)C(=O)C1N=Nc1ccccc1Cl (stereo unspecified)	18*	.	?	283%
CC[n+]1c(/C=C2\C=C(C)CC(C)(C)C2)sc2ccccc21	-3	-9	0.33µM*	?
SMILES	Cycloheximide cs	Shiga inhibitor	Pf growth 48h	Pf growth 96h
CCCCN(C)CCN1C(=O)C2C(C(=O)Nc3ccc(C)cc3)C3C=CC2(O3)C1C(=O)NC1CCCCC1 (stereo unspecified)	-4	3	?	?
O=C(O)c1ccc2c(=O)[nH]c(CN3CCOCC3)nc2c1	-6	-20	4%	.
CN(Cc1ccccc1)/C(=N/O)c1cccc(Cl)c1	0	-1	-5%	-13%
CCc1ccc([C@@H]2CC=C(C(=O)O)[C@H](c3ccc(F)cc3)N2S(=O)(=O)c2ccc(C)cc2)cc1	.	.	-20%	38%
CC(OCc1ccccc1)C(NC(=O)OC(C)(C)C)C(=O)NC1COC2CC(n3cc(F)c(=O)[nH]c3=O)OC12 (stereo unspecified)	-6	11	.	.
O=C(Nc1cccc2cccnc12)c1ccccc1	25*	43*	.	.
Cc1ccc(C)c(CS(=O)(=O)c2cn(CC(=O)N3CCCCC3)c3ccccc23)c1	-8	-13	?	-90%
CN(CC(=O)N1CCCc2c1c(=O)oc1ccc(O)cc21)Cc1ccccc1	2	-10	9.3µM*	?
CC(CN(C)C)CN1c2ccccc2Sc2ccccc21 (stereo unspecified)	.	.	13µM*	?
O=C(N/N=C\c1ccc[nH]1)C1COc2ccccc2O1 (stereo unspecified)	-3	-5	4%	-2%
CCOc1ccccc1NC(=O)CCNS(=O)(=O)c1cccc2nonc12	-3	-12	6%	?
COc1cccc(C(=S)N2CCCC2)c1OC	2	2	0%	?
COc1cc(/C=C/c2nc3ccccc3c(=O)n2-c2cccc(O)c2)ccc1O	17	59*	0%	-26%
Cc1ccc(C(=O)OCC(=O)NC2CCCC(C)C2C)cc1S(=O)(=O)N1CCCCC1 (stereo unspecified)	.	.	?	10%
CCOc1ccc(N2C(=O)S/C(=C\c3cccn3C)C2=O)cc1	10	30	3.3µM*	2.9µM*
O=C(/C=C/Nc1ccc(F)c(F)c1)c1cccs1	40*	53*	241%	10µM*
CCCCOC(=O)c1ccc(NC(=O)C2CCCO2)cc1 (stereo unspecified)	36*	67*	63%	.
COc1ccc(-n2c(Cc3cccn3C)nnc2SCC(=O)Nc2ccccc2C)cc1	0	-9	.	6.6µM*
N#CCC(=N)N1CCN(c2ccccc2)CC1	13	53*	?	?
Cc1csc(Nc2ccc(Cl)cc2)n1	24*	73*	45%	?
CC(=O)N1CCN(S(=O)(=O)c2cccc(C(=O)OCc3ccc(C(C)(C)C)cc3)c2)CC1	.	.	12µM*	9.3µM*
CNC(=O)c1cccn(Cc2cc(C(F)(F)F)cc(C(F)(F)F)c2)c1=O	4	-2	-12%	?
COc1ccc(NC(=O)Nc2cc(C)ccc2OC)cc1	24*	0	-7%	14%
Cc1cc(C)n(S(=O)(=O)c2cccc(Cl)c2Cl)n1	-1	-8	-30%	14%
Cc1ccc(OCC(=O)Nc2c3c(nn2C(C)(C)C)CS(=O)(=O)C3)cc1	-3	-6	5%	2%
CCOc1ccc2c(c1)c(N=NC(N)=S)c(O)n2C	-2	4	9.3µM*	5.2µM*
Cc1c(Br)c([N+](=O)[O-])nn1CC(=O)N1CCCc2ccccc21	14	28	26%	2.3µM*
CC(C)(C)C(=O)Cn1c(=N)n(Cc2ccccc2)c2ccccc21	-2	3	13µM*	?
Cc1ccc(SCCC(=O)N2CCC(C(N)=O)CC2)cc1	14*	-6	28%	?
